Results reported in PubChem BioAssay (Tox21).
Inconclusive results are not listed. Calls of active or inactive are those of the source. Unless noted, calls come from the whole dose curve; as a rule, active = well fitted curve in the direction sought with a large enough effect in the repeat runs; inconclusive = weak or mixed curves; inactive = no such curve, though single readings can be large; an effect the other way counts as inactive or inconclusive.

Key:
[1] = qHTS assay to identify small molecule antagonists of the estrogen related receptor signaling pathway with the pleiotropic PPARgamma coactivator (PGC) from Tox21 10K library - cell viability counter screen (AID 1224840; active = well fitted cell-killing curve with a large enough effect in the repeat runs, not every such curve was filed as active; note: nearly all actives have a fitted effect of over 40% in size)
How it was run: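 Viability counter screen, PGC/ERR cells: 17.5 h compound exposure at 37 C, CellTiter-Fluor fluorescence endpoint.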

[2] = target: Thyrotropin receptor (Homo sapiens) (UniProt P16473); assay: qHTS assay to identify small molecule agonists of the thyroid stimulating hormone receptor (TSHR) signaling pathway (AID 1224843; calls by dose curve; note: nearly all actives have a fitted effect of over 45% in size)
How it was run: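 HEK293/TSHR, 800 cells/well; cpd 30 min RT; add cAMP-d2 + anti-cAMP-cryptate, 1 h RT; fluorescence read on plate reader. 15-pt titration, n=3.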

[3] = qHTS assay to identify small molecule agonists of the hypoxia (HIF-1) signaling pathway - cell viability counter screen (AID 1224844; calls by dose curve; note: nearly all actives have a fitted effect of over 50% in size)
How it was run: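 Same wells as the HIF-1 reporter screen; ME-180 cells carrying HRE-bla, 17 hr treatment at 37C; CellTiter-Glo luminescence read after 30 min at room temperature.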

[4] = qHTS assay to identify small molecule agonists of H2AX (AID 1224845; active = well fitted activation curve with a large enough effect in the signal ratio in the repeat runs, not every such curve was filed as active; the % refers to the signal ratio)
How it was run: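 Wild-type CHO-K1 cells, plated overnight, exposed 3hr at 37C to 15 concentrations (0.76% DMSO final). Lysed, then HTRF anti-pH2AX (S139) cryptate and anti-H2AX-d2 antibodies, 24 hr room temperature; 665/620 nm emission read.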

[5] = qHTS assay to identify small molecule agonists of the hypoxia (HIF-1) signaling pathway (AID 1224846; active = well fitted activation curve with a large enough effect in the signal ratio in the repeat runs, not every such curve was filed as active; the % refers to the signal ratio)
How it was run: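 In ME-180 cells bearing an HRE-bla construct, 17 h treatment with DMSO-dissolved compounds at 37C was followed by CCF4-AM loading to quantify reporter induction.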

[6] = qHTS assay to identify small molecule agonists of H2AX - cell viability counter screen (AID 1224847; calls by dose curve; note: top concentration of the series differs between compounds; nearly all actives have a fitted effect of over 30% in size)
How it was run: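 Cytotoxicity counter screen in wild-type CHO-K1 cells: a 3 hr compound treatment at 37C across 15 concentrations, followed by CellTiter-Glo luminescence to gauge viable cells.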

[7] = qHTS RealTime-Glo MT Cell Viability Assay in HepG2 cells - 24 hour (AID 1224867); note: nearly all actives have a fitted effect of over 50% in size
How it was run: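 Compound treatment began 5 h after plating HepG2 cells (600/well) with NanoLuc luciferase and prosubstrate. Plates stayed at 37 C for 40 h; luminescence was captured at six time points, 0 h through 40 h.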

[8] = qHTS RealTime-Glo MT Cell Viability Assay in HEK293 cells - 32 hour (AID 1224868); note: top concentration of the series differs between compounds; nearly all actives have a fitted effect of over 50% in size
How it was run: (§1)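 Quantitative high-throughput screen of the Tox21 10K library in HEK293: cells and RealTime-Glo reagents plated together, compound added at 5 h, luminescence monitored through 40 h at 37 C.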

[9] = A CellTox Green Cytotoxicity Assay to monitor cytotoxicity in HEK293 cells - 0 hour (AID 1224869); note: nearly all actives have a fitted effect of over 50% in size
How it was run: (§2)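 Homogeneous no-lysis format: HEK293 cell suspension mixed with CellTox Green reagent, seeded, incubated 5 h at 37 C/5% CO2, then dosed by pintool with compound in DMSO.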

[10] = qHTS RealTime-Glo MT Cell Viability Assay in HepG2 cells - 40 hour (AID 1224870); note: nearly all actives have a fitted effect of over 50% in size
How it was run: (§3)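 HepG2 cells (600/well) mixed with RealTime-Glo MT reagent, settled 5 h at 37 C/5% CO2 before compound addition. Nonlytic NanoLuc luminescence from viable-cell prosubstrate reduction read repeatedly during 40 h treatment at 37 C.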

[11] = A CellTox Green Cytotoxicity Assay to monitor cytotoxicity in HEK293 cells - 40 hour (AID 1224871); note: nearly all actives have a fitted effect of over 45% in size
How it was run: as §2

[12] = qHTS RealTime-Glo MT Cell Viability Assay in HEK293 cells - 16 hour (AID 1224872)
How it was run: as §1

[13] = qHTS RealTime-Glo MT Cell Viability Assay in HepG2 cells - 8 hour (AID 1224873); note: nearly all actives have a fitted effect of over 55% in size
How it was run: as §3

[14] = qHTS RealTime-Glo MT Cell Viability Assay in HEK293 cells - 40 hour (AID 1224874); conditions: RealTime-Glo luminescence; max response: hits give low values; note: nearly all actives have a fitted effect of over 50% in size
How it was run: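 Measured as luminescence from the same continuously cultured HEK293 wells at successive time points (0, 8, 16, 24, 32, 40 h) after compound addition. Reagent present from seeding; dosing at 5 h; incubation 37 C.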

[15] = A CellTox Green Cytotoxicity Assay to monitor cytotoxicity in HEK293 cells - 24 hour (AID 1224875); note: nearly all actives have a fitted effect of over 45% in size
How it was run: as §2

[16] = A CellTox Green Cytotoxicity Assay to monitor cytotoxicity in HepG2 cells - 16 hour (AID 1224876); note: nearly all actives have a fitted effect of over 45% in size
How it was run: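 Fluorescent DNA-binding dye, 600 HepG2 cells/well, 5 h preincubation then compound in DMSO; same plates read at 0–40 h, 37 C.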

[17] = qHTS assay to identify small molecule agonists of the estrogen related receptor signaling pathway with the pleiotropic PPARgamma coactivator (PGC) from Tox21 10K library (AID 1224842); note: nearly all actives have a fitted effect of over 15% in size
How it was run: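 PGC/ERR reporter cell line, 2,000 cells per well, incubated 6 h at 37 C before 23 nL compound in DMSO was added. After 18 h at 37 C, One-Glo luminescence read following 30 min at room temperature.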

[18] = qHTS assay to identify small molecule antagonists of the estrogen related receptor (ERR) signaling pathway from Tox21 library (AID 1224848); note: nearly all actives have a fitted effect of over 50% in size
How it was run: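 Compounds dissolved in DMSO are pin-transferred onto ERR reporter cells (2,000 per well) that have settled for 6 h at 37 C. Plates then incubate 18 h at 37 C before ONE-Glo luciferase reagent and a luminescence read 30 min later.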

[19] = qHTS assay to identify small molecule agonists of the estrogen related receptor (ERR) signaling pathway from Tox21 library (AID 1224849; calls by dose curve; note: nearly all actives have a fitted effect of over 15% in size); conditions: ERR reporter cell line, ONE-Glo luciferase, 18 h; at 92.4 µM (top of the series) unless noted
How it was run: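 Reporter cells (ERR, NTP source) treated with Tox21 10K compounds 18 h, 37 C. Readout: ONE-Glo luminescence, 30 min RT.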
% is set by controls: 0 for no effect and ±100 for the full control effect.

Chain of Thyrotropin receptor (Homo sapiens) (P16473 whole entry, looked up): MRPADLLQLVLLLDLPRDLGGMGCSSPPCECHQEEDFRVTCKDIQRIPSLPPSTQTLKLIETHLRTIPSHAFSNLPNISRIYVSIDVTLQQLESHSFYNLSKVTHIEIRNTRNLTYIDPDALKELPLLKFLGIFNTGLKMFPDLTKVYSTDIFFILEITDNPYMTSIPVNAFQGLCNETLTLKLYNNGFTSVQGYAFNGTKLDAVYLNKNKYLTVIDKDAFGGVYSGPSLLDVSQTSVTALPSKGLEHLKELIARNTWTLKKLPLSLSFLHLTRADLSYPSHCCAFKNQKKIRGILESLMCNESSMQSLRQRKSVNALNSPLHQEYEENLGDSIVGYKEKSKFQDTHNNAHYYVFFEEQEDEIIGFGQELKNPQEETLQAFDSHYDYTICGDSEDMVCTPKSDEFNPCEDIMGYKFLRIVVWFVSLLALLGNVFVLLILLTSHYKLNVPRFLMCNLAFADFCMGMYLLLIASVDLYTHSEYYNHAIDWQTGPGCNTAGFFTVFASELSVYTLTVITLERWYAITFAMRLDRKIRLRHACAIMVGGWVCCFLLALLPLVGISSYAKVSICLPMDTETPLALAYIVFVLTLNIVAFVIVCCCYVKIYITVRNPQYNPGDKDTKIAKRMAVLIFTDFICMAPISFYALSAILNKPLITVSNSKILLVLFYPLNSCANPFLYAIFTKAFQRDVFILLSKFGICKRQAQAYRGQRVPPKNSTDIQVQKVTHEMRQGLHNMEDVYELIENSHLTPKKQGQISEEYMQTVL

Cc1ccc2sc3cccc(C)c3c2c1
inactive: Potency [1] | Potency [2] | Potency [3] | Potency [4] | Potency [5] | Potency [6] | Potency [7] | Potency [8] | Potency [9] | Potency [10] | Potency [11] | Potency [12] | Potency [13] | max response [14] 12.7% | Potency [15] | Potency [16]

C=C[Si](C)(C)Cl
inactive: viability change, negative = cytotoxic [1] 3.07% [at 8.39 µM] | activation [2] -10.3% [at 8.39 µM] | activity change, negative = cytotoxicity [3] -0.253% [at 6.97 µM] | activation (H2AX phosphorylation) [4] 0.0782% [at 14 µM] | activation [5] 0.268% [at 7.01 µM] | activity change, negative = cytotoxicity [6] -1.05% [at 14 µM] | activity change, negative = cytotoxicity [7] -0.615% [at 6.97 µM] | activity change, negative = cytotoxic [8] -3.52% [at 6.97 µM] | cytotoxicity [9] -1.84% [at 6.97 µM] | activity change, negative = cytotoxic [10] 24.3% [at 6.97 µM] | activity change, negative = cytotoxicity [12] -7.44% [at 6.97 µM] | viability change, negative = cytotoxic [13] -15.7% [at 6.97 µM] | max response [14] -5.42% | activity change [15] -5.65% [at 6.97 µM, hits give high values] | cytotoxicity increase [16] -13.5% [at 6.97 µM]

C=C(C)CCO
inactive: Potency [1] | Potency [2] | Potency [3] | Potency [4] | Potency [5] | Potency [6] | Potency [7] | Potency [8] | Potency [9] | Potency [10] | Potency [11] | max response [14] 1.14% | Potency [15] | Potency [16]

Cc1ccc(Cl)c(N)c1Cl
inactive: Potency [1] | Potency [17] | Potency [18] | activity change, positive = activation [19] -0.961% | Potency [7] | Potency [8] | Potency [9] | Potency [12] | Potency [13] | max response [14] -1.11% | Potency [16]

CCNc1nc(NC(C)(C)C)nc(OC)n1
inactive: Potency [1] | Potency [2] | Potency [3] | Potency [4] | Potency [5] | Potency [6] | Potency [7] | Potency [9] | Potency [10] | Potency [11] | Potency [15] | Potency [16]

Cc1ccc(C=O)cc1
inactive: Potency [1] | Potency [2] | Potency [3] | Potency [4] | Potency [5] | Potency [6] | Potency [7] | Potency [8] | Potency [9] | Potency [10] | Potency [11] | max response [14] 7.49% | Potency [15] | Potency [16]

NC(=O)C1CO1 (configuration not stated)
inactive: Potency [1] | Potency [2] | Potency [3] | Potency [4] | Potency [5] | Potency [6] | Potency [7] | Potency [8] | Potency [9] | Potency [10] | Potency [12] | Potency [13] | max response [14] 3.16% | Potency [15] | Potency [16]
